# pKd: −log10 of the molar value.
# Experiments:
# GRK2 = tested on: T1, GRK2
# T1 construct: gene ADRBK1
# GRK3 = tested on: T2, GRK3
# T2 construct: gene ADRBK2
# HASPIN = tested on: T3, HASPIN
# T3 construct: gene GSG2
# 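Further: kd values determined as follow-up on hits from a single-replicate KINOMEscan panel screen.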
smiles,measurement,setting,value
FC(F)(F)c1ccc(-c2nn3ncccc3c2-c2ccnc(Nc3cccc(C(F)(F)F)c3)n2)cc1 [GW828205],pKd,FGFR2,< 5.00
CCC(CC)(CC)n1cnc2c(N)ncnc21 [SKF-97620],pKd,FGFR2,< 5.00
COc1ccc(NC(=O)Nc2ccc(C)c(-c3ccc(C(=O)Nc4ccncc4)cc3)c2)cc1 [GSK1398475],pKd,FLT3,5.66
O=C(Nc1n[nH]c2nc(-c3ccco3)c(Br)cc12)c1ccc(CN2CCCC2)cc1.O=C(O)[C@H](O)[C@@H](O)C(=O)O [SB-742352],pKd,FLT3,7.35
Cl.O=S(=O)(c1cccc(F)c1)c1ccc(Nc2ncnc3cc(Br)sc23)cc1Cl [GSK306886],pKd,FLT4,< 5.00
Cc1ccc(NC(=O)c2cccc(C#N)c2)cc1-c1ccc(C(=O)Nc2ccncc2)cc1 [GSK1398463],pKd,FRK,6.72
COC(=O)c1c(-c2ccccc2)c2cc(Cl)ccc2c(=O)n1Cc1ccc(S(C)(=O)=O)cc1,pKd,GAK,< 5.00
CCc1nc(-c2cccc(N(C)S(=O)(=O)c3ccccc3)c2)c(-c2ccnc(Nc3ccc(N4CCN(C(C)=O)CC4)nc3)n2)s1 [GSK1645895],pKd,GAK,6.60
CNc1nccc(-c2c(-c3ccc(F)cc3)ncn2C2CCN(C)CC2)n1 [SB-222903],pKd,GRK2,< 5.00
COc1ccc(NC(=O)c2ccc(-c3cc(-c4nnc(C)o4)ccc3C)cc2)cc1 [GW595885],pKd,GRK3,< 5.00
Cn1cc(-c2ccc3c(c2)CCN3C(=O)Cc2cccc(C(F)(F)F)c2)c2c(N)ncnc21 [GSK2606414],pKd,GRK4,< 5.00
Nc1nc(-c2cccnc2)c(-c2ccnc3ccccc23)s1 [GW684083],pKd,HASPIN,6.19
Cl.Cl.c1ccc(-c2cc3ccncc3cc2OC2CCNCC2)cc1 [GSK1122999],pKd,HASPIN,7.05
Nc1n[nH]c2nnc(-c3ccccc3)cc12 [SB-517389],pKd,HIPK3,6.54
